Measured values as given in PubChem BioAssay.
Activity calls are given as the source filed them.

Experiments:
[1] = test system: XIP peptide (Xip251-270) binding; assay: XIP fragment 251-270 binding compounds – biochemical, small-molecule microarray, fluorescence 635/667 nm, 0.1 µg/mL protein, primary screen (AID 1182); conditions: fluorescent protein binding, 635 nm, higher = more signal, called active from +8 up or from −8 down
[2] = test system: XIP peptide (Xip251-270); assay: compounds binding XIP fragment 251-270 – biochemical, small-molecule microarray, fluorescence 635/667 nm, 0.5 µg/mL protein, primary screen (AID 1183); conditions: fluorescence 635 nm, higher = more signal
[3] = blood-stage malaria parasite viability loss – strain 3D7, DAPI fluorescence, 100 nL, primary screen (AID 1184);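 further: parasites grown inside human red blood cells in medium with human serum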; conditions: P. falciparum 3D7 growth, 3 d, higher = more signal
[4] = molecular target: Homeobox protein Hox-A13 (Mus musculus) (UniProt Q62424); assay: disruptors of Hoxa13 oligonucleotide interaction – biochemical, fluorescence polarization, labeled oligonucleotide, primary screen (AID 1185); conditions: Hoxa13:DNA binding, 15 min, higher = more signal, called active from +8 up or from −8 down
Sequence of Homeobox protein Hox-A13 (Mus musculus) (Q62424 whole entry, looked up): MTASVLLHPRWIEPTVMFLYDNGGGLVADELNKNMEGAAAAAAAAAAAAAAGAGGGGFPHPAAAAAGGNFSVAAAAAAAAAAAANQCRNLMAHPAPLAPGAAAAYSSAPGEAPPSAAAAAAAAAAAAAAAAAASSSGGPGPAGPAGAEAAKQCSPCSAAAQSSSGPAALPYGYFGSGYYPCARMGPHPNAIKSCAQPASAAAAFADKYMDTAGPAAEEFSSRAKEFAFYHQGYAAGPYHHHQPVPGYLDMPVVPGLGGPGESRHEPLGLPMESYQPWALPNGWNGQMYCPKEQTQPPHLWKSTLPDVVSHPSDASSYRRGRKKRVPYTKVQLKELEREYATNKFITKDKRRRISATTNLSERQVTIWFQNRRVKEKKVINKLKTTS

Which composite z-score [1] does the source give for COc1cccc([C@H]2Oc3ccc(OC)cc3C(=NOC(C)CN3CCCCc4nc(C)c(C)cc43)[C@@H]2O)c1 (stereo partly drawn) here?
The composite z-score was 1.06 (inactive).

And the composite z-score [2]?
Its composite z-score is 0.195.

What about the z-score [3] of the same compound?
Its z-score is 0.25.

What about the z-score [4] of the same compound?
Its z-score is -4.68 (inactive).

With COC(=O)NCC=Cc1nc(CCCO)co1 as the compound, how does the composite z-score [1] read?
The composite z-score was -0.755 (inactive).

What about the composite z-score [2] of the same compound?
The composite z-score was 0.432.

What about the z-score [3] of the same compound?
Its z-score is 0.316.

And the z-score [4]?
The z-score was -2.8 (inactive).

With C=CC1=C[C@H](O)[C@@H]2O[C@@H]2C12OCCCO2 as the compound, how does the composite z-score [1] read?
Its composite z-score is -0.49 (inactive).

What about the composite z-score [2] of the same compound?
The composite z-score was 0.343.

What about the z-score [3] of the same compound?
Its z-score is -0.706.

And the z-score [4]?
Its z-score is -1.87 (inactive).

For CC(C)CON=C1C[C@@H](O)[C@@H](O)[C@@H]2[C@@H]3C(=O)N(c4cccc(Oc5ccccc5)c4)C(=O)[C@@H]3CC[C@@H]12, which composite z-score [1] is on record?
The composite z-score was -0.347 (inactive).

What about the composite z-score [2] of the same compound?
The composite z-score was 0.536.

And the z-score [3]?
The z-score was 0.299.

What about the z-score [4] of the same compound?
Its z-score is -0.0907 (inactive).

Which composite z-score [1] does the source give for Cc1ccc(S(=O)(=O)N[C@H]2COC(=O)CC=C[C@@H](C)COC(=O)CC=C[C@@H]2C)cc1 here?
The composite z-score was 0.172 (inactive).

What about the composite z-score [2] of the same compound?
The composite z-score was 0.921.

And the z-score [3]?
The z-score was 0.641.

And the z-score [4]?
Its z-score is -1.06 (inactive).

With CCN1C(=O)[C@H]2[C@H]3[C@H](O)[C@H](O)CC(=O)[C@@H]3CC[C@H]2C1=O as the compound, how does the composite z-score [1] read?
Its composite z-score is 0.221 (inactive).

What about the composite z-score [2] of the same compound?
The composite z-score was 0.488.

And the z-score [3]?
The z-score was 1.51.

What about the z-score [4] of the same compound?
The z-score was 0.202 (inactive).

With CCOC(=O)[C@H](Cc1ccccc1)NC(=O)CCC1CC(OC(=O)NCc2ccc3c(c2)OCO3)CC2(CCCC(COC(=O)NCCC(C)C)O2)O1 (stereo partly drawn) as the compound, how does the composite z-score [1] read?
Its composite z-score is 0.644 (inactive).

What about the composite z-score [2] of the same compound?
The composite z-score was 0.18.

What about the z-score [3] of the same compound?
Its z-score is -1.2.

And the z-score [4]?
The z-score was -6.91 (inactive).

With C[n+]1ccc(-c2ccc(CO)cc2)cc1 as the compound, how does the composite z-score [1] read?
The composite z-score was 0.725 (inactive).

What about the composite z-score [2] of the same compound?
Its composite z-score is -0.227.

And the z-score [3]?
The z-score was 1.09.

And the z-score [4]?
The z-score was -2.76 (inactive).

For COC(=O)[C@H](C)NC(=O)CCC1CC(OC(=O)NCCc2ccc(F)cc2)CC2(CCCC(COC(=O)NCc3cccc(C(F)(F)F)c3)O2)O1 (stereo partly drawn), which composite z-score [1] is on record?
Its composite z-score is 0.64 (inactive).

And the composite z-score [2]?
Its composite z-score is 0.517.

What about the z-score [3] of the same compound?
The z-score was -0.506.

What about the z-score [4] of the same compound?
The z-score was -6.12 (inactive).

With CCCNC(=O)OC[C@H]1O[C@H](c2ccccc2)C=C[C@@H]1Oc1ccc(OC)cc1 as the compound, how does the composite z-score [1] read?
The composite z-score was -0.174 (inactive).

And the composite z-score [2]?
The composite z-score was 0.631.

What about the z-score [3] of the same compound?
The z-score was 0.284.

What about the z-score [4] of the same compound?
Its z-score is -1.63 (inactive).

Which composite z-score [1] does the source give for CCCCc1nc2c(c3c1C[C@H](C)OC3)CN(CCOc1ccccc1)CC2 here?
The composite z-score was 1.4 (inactive).

What about the composite z-score [2] of the same compound?
Its composite z-score is 0.566.

And the z-score [3]?
Its z-score is 0.964.

And the z-score [4]?
Its z-score is -4.81 (inactive).

With C=COC[C@@H]1CN2[C@@H](CC[C@@H](C)[C@@H]2c2ccc(Br)cc2)C(=O)O1 as the compound, how does the composite z-score [1] read?
Its composite z-score is -0.0657 (inactive).

And the composite z-score [2]?
Its composite z-score is 0.103.

And the z-score [3]?
Its z-score is -0.977.

What about the z-score [4] of the same compound?
Its z-score is -2.54 (inactive).

Which composite z-score [1] does the source give for COC(=O)CC=C[C@@H](C)[C@@H](C=NO[C@@H](C)c1cn([C@H](CO)Cc2ccccc2)nn1)NS(=O)(=O)c1ccc(C)cc1 here?
The composite z-score was -0.294 (inactive).

What about the composite z-score [2] of the same compound?
The composite z-score was 0.464.

What about the z-score [3] of the same compound?
The z-score was 0.281.

And the z-score [4]?
The z-score was -4.93 (inactive).

What does the source list for O=C(NN=C1C[C@@H](O)[C@@H](O)[C@@H]2[C@@H]3C(=O)N(Cc4ccccc4)C(=O)[C@@H]3CC[C@@H]12)OCc1ccccc1?
composite z-score [1]: -0.0255 (inactive); composite z-score [2]: -0.36; z-score [3]: 0.915; z-score [4]: 0.236 (inactive)

What does the source list for CON=CC[C@@H]1C=C[C@H](OC(C)=O)[C@@H](COC(C)=O)O1?
composite z-score [1]: 0.726 (inactive); composite z-score [2]: 0.763; z-score [3]: 1.2; z-score [4]: 0.463 (inactive)

What does the source list for C[C@@H]1C=CCC(=O)OC[C@H]2O[C@@H](C=C[C@@H]2O)[C@H](C)C=CCC(=O)OC1?
composite z-score [1]: 1 (inactive); composite z-score [2]: 0.538; z-score [3]: 0.387; z-score [4]: -0.659 (inactive)

Which composite z-score [1] does the source give for CCOC(=O)[C@H](CC(C)C)NC(=O)CCC1CC(OC(=O)NCCc2ccc(F)cc2)CC2(CCCC(COC(=O)NCCC(C)C)O2)O1 (stereo partly drawn) here?
The composite z-score was -0.0575 (inactive).

And the composite z-score [2]?
Its composite z-score is -0.228.

What about the z-score [3] of the same compound?
The z-score was -0.329.

What about the z-score [4] of the same compound?
Its z-score is -2.83 (inactive).

For CC(C)=CCCC(C)=CCON=C1C[C@@H](O)[C@@H](O)[C@@H]2[C@@H]3C(=O)N(Cc4ccccc4)C(=O)[C@@H]3CC[C@H]12, which composite z-score [1] is on record?
The composite z-score was -0.0515 (inactive).

What about the composite z-score [2] of the same compound?
Its composite z-score is 0.419.

What about the z-score [3] of the same compound?
Its z-score is -0.869.

And the z-score [4]?
The z-score was -4.91 (inactive).

With CCOC(=O)[C@H](Cc1ccccc1)NC(=O)CCC1CC(OC(=O)NCc2cccc3ccccc23)CC2(CCCC(COC(=O)NCc3ccccc3)O2)O1 (stereo partly drawn) as the compound, how does the composite z-score [1] read?
Its composite z-score is 0.278 (inactive).

And the composite z-score [2]?
The composite z-score was 0.355.

What about the z-score [3] of the same compound?
The z-score was -1.41.

What about the z-score [4] of the same compound?
The z-score was -1.5 (inactive).

For CO[C@@H]1COC(=O)[C@H](CCSC)NC(=O)CC=C[C@@H](C)COC(=O)[C@H](C)NC(=O)CC=C[C@H]1C, which composite z-score [1] is on record?
Its composite z-score is -0.665 (inactive).

What about the composite z-score [2] of the same compound?
The composite z-score was 0.909.

What about the z-score [3] of the same compound?
Its z-score is -0.131.

And the z-score [4]?
Its z-score is -0.042 (inactive).

With O=C1CCCC=C1C(CCc1ccccc1)OC(=O)c1ccc(Br)cc1 (stereo not drawn) as the compound, how does the composite z-score [1] read?
Its composite z-score is 0.622 (inactive).

What about the composite z-score [2] of the same compound?
The composite z-score was -0.198.

And the z-score [3]?
The z-score was -0.108.

And the z-score [4]?
The z-score was -1.88 (inactive).

With CCOC(=O)NN=C1C[C@@H](O)[C@@H](O)[C@@H]2[C@@H]3C(=O)N([C@@H](C)c4ccccc4)C(=O)[C@@H]3CC[C@H]12 as the compound, how does the composite z-score [1] read?
Its composite z-score is 0.0004 (inactive).

And the composite z-score [2]?
The composite z-score was -0.0286.

And the z-score [3]?
Its z-score is -0.125.

What about the z-score [4] of the same compound?
The z-score was -1.52 (inactive).
